The record followed here is PubChem BioAssay (Tox21).

Inconclusive results are not listed. Where a call stands in place of a potency, no number is given. Activity calls are given as the source filed them. The call rests on the fitted dose curve; in most records, active means well fitted activation curve with a large enough effect; inconclusive means small, poorly fitted or top-dose-only effect; inactive means flat fitted curve, though single readings scatter.

A short description of this test: qHTS assay to identify small molecule phospholipidosis (PLD) inducers (AID 1259344). The note with it: HepG2 phospholipidosis, LipidTOX Red imaging, 24 h; series mostly up to 38.3 µM. Summed up:
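Quantitative HTS in HepG2: compound plus LipidTOX Red dye for 24 h, paraformaldehyde fixation with Hoechst 33342, widefield high-content imaging; amiodarone as positive and DMSO as negative control.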
For orientation: qHTS replaces the single test concentration by a dilution series.
Consider `NC(=O)[C@@H]1C[C@]2(NC(=O)NC2=O)c2cc(F)ccc2O1`, for which the Potency result was “inactive”.
Turning to `CC(C)COC(=O)OCN1C(=O)CN(CCN2CC(=O)N(COC(=O)OCC(C)C)C(=O)C2)CC1=O`, the Potency entry is “inactive”.
With `CC(C)(S)C(=O)N[C@@H](CS)C(=O)O`, the Potency entry was “inactive”.
As to `N[C@@H](Cc1cnc[nH]1)C(=O)O`, the Potency entry was “inactive”.
Regarding `COc1ccc([C@@H]2CC(=O)c3c(O)cc(O[C@@H]4O[C@H](CO[C@@H]5O[C@@H](C)[C@H](O)[C@@H](O)[C@H]5O)[C@@H](O)[C@H](O)[C@H]4O)cc3O2)cc1O`, the Potency result was “inactive”.
`CC[C@H]1OC(=O)C[C@@H](O)[C@H](C)[C@@H](O[C@@H]2O[C@H](C)[C@@H](O[C@H]3C[C@@](C)(O)[C@@H](O)[C@H](C)O3)[C@H](N(C)C)[C@H]2O)[C@@H](CC=O)C[C@@H](C)C(=O)/C=C/C(C)=C/[C@@H]1CO[C@@H]1O[C@H](C)[C@@H](O)[C@@H](OC)[C@H]1OC`: the Potency entry is “inactive”.
For `COc1ccc(/C=C/C(=O)O)cc1`, the Potency result is “inactive”.
Take `C=CC1=C(C(=O)O)N2C(=O)[C@@H](NC(=O)/C(=N/OCC(=O)O)c3csc(N)n3)[C@H]2SC1` (stereo in doubt): the Potency result was “inactive”.
Take `NC(=O)[C@H]1O[C@@H](O)[C@H](O)[C@@H](O)[C@@H]1O`: the Potency entry is “inactive”.
As for `NC[C@@H]1CC[C@@H](N)[C@@H](O[C@H]2[C@H](O)[C@@H](O[C@H]3O[C@H](CO)[C@@H](O)[C@H](N)[C@H]3O)[C@H](N)C[C@@H]2N)O1`, the entry is “inactive”; as for `CCC(=O)OC(OP(=O)(CCCCc1ccccc1)CC(=O)N1C[C@H](C2CCCCC2)C[C@H]1C(=O)O)C(C)C` (stereo partly specified), “inactive”.
